Reference: PubChem BioAssay (NCATS)
Results filed as inconclusive are left out. Activity calls are given as the source filed them. Calls come from the whole dose curve; as a rule, active = well fitted curve in the direction sought with a large enough effect; inconclusive = small, poorly fitted or top-dose-only effect, or another doubt; inactive = no such curve, though single readings can be large; an effect the other way counts as inactive or inconclusive.

How the values were obtained:
[1] = system: Zika virus NS2B-NS3 protease; assay: Primary screen GU AMC qHTS for Zika virus inhibitors (AID 1347154); details: Zika NS2B-NS3 unlinked protease, AMC fluorogenic substrate; series mostly up to 54.1 µM; note: nearly all actives have a fitted effect of over 70% in size; note: potency is the fitted concentration of half-maximal effect;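 for activity change, negative = inhibition: 0% = no-inhibitor control and -100% = no-enzyme control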
In short: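 Unlinked Zika NS2B hydrophilic domain–NS3 protease complex at 25 nM in 10 mM Tris-HCl pH 8.0, 0.01% Tween 20, with an AMC peptide substrate. Fluorescence change (340/450 nm) over 15 min at room temperature, normalized to controls, fitted to 4-parameter Hill.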

[2] = target: Lysine-specific demethylase 5B (Homo sapiens) (UniProt Q9UGL1); assay: Optimization screen for KDM5B Histone Demethylases FDH coupled qHTS against the LOPAC library (AID 1347166); details: KDM5B demethylation, FDH-coupled NADH fluorescence (FDH is formaldehyde dehydrogenase); at 57.5 µM (top of the series); note: 0% is about no effect
In short: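 KDM5BDeltaAP (200nM final) in 50mM HEPES pH 7.5, 0.01% Tween-20 was preincubated with compound for 10 min at room temperature. A substrate mix of 12.5uM H3K4Me3, 25uM a-ketoglutarate, ascorbate, Fe2+, NAD+ and formaldehyde dehydrogenase was then added. NADH fluorescence (340/450 nm) was read initially and after 30 min.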

[3] = qHTS to identify inhibitors of the type 1 interferon - major histocompatibility complex class I in skeletal muscle: primary screen against the NCATS LOPAC collection (AID 1347405); details: iHSKM muscle cells, IFN-b-induced MHC-I HiBiT luminescence, 24 h; series mostly up to 45.9 µM;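 note: lytic HiBiT luminescence reporting HLA-B protein level; % is set by controls: 0 for no effect and ±100 for the full control effect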
In short: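 After 24 h at 37 C with compounds (7-point, 1:4.3 dilutions, 46 uM top final) plus 4 ng/ml IFN-beta, luminescence from lytic HiBiT detection was measured. HLA-B*08:01 in C25cl48 myoblasts carried an endogenous C-terminal HiBiT tag; medium lacked dexamethasone.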

[4] = qHTS for inhibitors of adenylyl cyclases using a fission yeast platform: a pilot screen against the NCATS LOPAC library (AID 1347410);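 note: plate controls were DMSO vehicle for no effect and DPI positive control for full effect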; details: S. pombe CHP2027, fbp1-GFP fluorescence, 18 h, yeast expressing mammalian AC9 and human GNAS; series mostly up to 57.5 µM
In short: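 Growth medium went into the plates first, then compounds were pinned (final up to 57 µM), then CHP2027 yeast were added. Plates were incubated overnight (18 h) at 30C in the dark, and GFP was measured by laser scanning cytometry.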

[5] = qHTS to identify inhibitors of the type 1 interferon - major histocompatibility complex class I in skeletal muscle: primary screen against the NCATS Mechanism Interrogation Plate v5.0 (MIPE) Libary (AID 1347411); details: iHSKM cells + IFN-b, HiBiT-tagged MHC-I luminescence, 24 h; series mostly up to 45.8 µM;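 note: plate controls were vehicle for no effect and reference inhibitor for full effect; nearly all actives have a fitted effect of over 65% in size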
In short: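 Luminescence from CRISPR HiBit-tagged endogenous HLA-B in human myoblasts reported MHC class I level after 24 h of IFN-beta (4 ng/ml) plus compound. Compounds ran as 11-point 1:3 series, top 46 uM final.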

[6] = Validation qHTS assay for inhibitors of Activation Induced Cytidine Deaminase (AID): UDG Counterscreen signal (AID 1347427); details: biochemical UDG counterscreen, fluorescence signal; series mostly up to 115 µM; note: 0% is about no effect
In short: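 Fluorescence at 560 nm excitation, 665 nm emission reports UDG signal after 250 mM NaOH (2x) addition and 30 min. Enzymes (AID 1 uM, UDG 2 U/mL, at 4/3x) preincubated 10 min with compound, then 4 h with 4x 250 nM DJC20/DJC23 substrate at room temperature.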

[7] = system: Zika virus NS2B-NS3 protease (unlinked complex); assay: Primary screen GU Rhodamine qHTS for Zika virus inhibitors: Unlinked NS2B-NS3 protease assay (AID 1347159); details: Recombinant ZIKV NS2B-NS3 protease, Rhodamine110 substrate fluorescence; series mostly up to 107 µM; note: % is set by controls: 0 for no effect and ±100 for the full control effect; nearly all actives have a fitted effect of over 60% in size
In short: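 In dose–response format, inhibition of unlinked protease (25 nM) was measured with 1.5 microM bis-peptide Rhodamine110 substrate. Aprotinin served as the intraplate control.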

[8] = system: Zika virus NS2B-NS3 protease (linked construct); assay: Primary screen NINDS Rhodamine qHTS for Zika virus inhibitors (AID 1347160); details: purified NS2B-NS3 protease, Rhodamine110 substrate fluorescence; series mostly up to 57.1 µM; note: nearly all actives have a fitted effect of over 55% in size
In short: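 Each compound, titrated, sat 15 min with 25 nM linked protease before 1.5 microM Rhodamine110 substrate went in. Fluorescence gain over the next 15 min, in pH 8.0 Tris with Tween 20, gave Hill-fitted curves.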

[9] = qHTS to identify inhibitors of the type 1 interferon - major histocompatibility complex class I in skeletal muscle: primary screen against the NCATS Pharmaceutical Collection (AID 1347407); details: human skeletal muscle cells, IFN-b-induced MHC-I HiBiT luminescence, 24 h; series mostly up to 45.9 µM;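 note: luminescence of HiBiT knocked into endogenous HLA-B as interferon-induced MHC class I level; % is set by controls: 0 for no effect and ±100 for the full control effect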
In short: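 Cells were seeded with 4 ng/ml IFN-beta, incubated 1 h, then dosed with compounds over eight 1:5 steps up to 46 uM final. After 24 h at 37 C, HiBiT lytic reagent was added and luminescence read after 10 min lysis in the dark.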

[10] = target: Protein phosphatase 1D (Homo sapiens) (UniProt O15297); assay: RapidFire Mass Spectrometry qHTS Assay for Modulators of WT P53-Induced Phosphatase 1 (WIP1) (AID 1347424); details: WIP1 dephosphorylation of phosphopeptide, RapidFire MS; series mostly up to 63 µM;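 note: plate controls were DMSO wells for no effect and GSK830371 inhibitor control at 10 µM for full effect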
In short: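 RapidFire MS readout of dephosphorylated VEPPL-S-QETFS product, with 1 uM isotope-labelled peptide standard. Reaction: 10 nM WIP1, 2 uM phosphopeptide substrate, 5 min, room temperature, after 1 h compound preincubation; stopped with 0.5% formic acid.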

[11] = target: Protein phosphatase 1D (Homo sapiens) (UniProt O15297); assay: Rhodamine-PBP qHTS Assay for Modulators of WT P53-Induced Phosphatase 1 (WIP1) (AID 1347425); details: recombinant WIP1, Rhodamine-PBP phosphate fluorescence, real-time; series mostly up to 57.5 µM; note: % of control where 0% means no effect
In short: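 WIP1 (5 nM final) was preincubated with compound for 1 hour at room temperature. It then dephosphorylated 10 uM VEPPL-pS-QETFS peptide in Tris-HCl pH 7.5 with 30 mM MgCl2. Released Pi was detected by 10 uM Rh-PBP fluorescence (ex 525/em 598 nm) read at 1-min intervals for 11 min, as delta f1 - f0.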

[12] = Confirmatory screen NINDS Rhodamine qHTS for Zika virus inhibitors (AID 1347161); details: purified enzyme assay, Rhodamine110 substrate fluorescence, 15 min; series mostly up to 114 µM; note: potency is the fitted concentration of half-maximal effect; nearly all actives have a fitted effect of over 60% in size
In short: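 In 10 mM Tris-HCl pH 8.0 containing 0.01% Tween 20, linked NS2B-NS3 protease (25 nM final) is exposed to test compounds for 15 min. Cleavage of 1.5 microM Rhodamine110 substrate is tracked by fluorescence over 15 min.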

[13] = Vero cells viability qHTS for Zika virus inhibitors (AID 1347167); details: cytotoxicity counter-screen (Zika); series mostly up to 45.9 µM; note: % is set by controls: 0 for no effect and ±100 for the full control effect
In short: (§1)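 qHTS titration; 24-48 h compound exposure, 37 degrees C/5% CO2; DMEM, 4% FBS; CellTiter Glo ATP luminescence.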

[14] = HepG2 cells viability qHTS for Zika virus inhibitors (AID 1347168); details: Zika counter-screen; series mostly up to 45.9 µM; note: % is set by controls: 0 for no effect and ±100 for the full control effect
In short: as §1

[15] = Tertiary RLuc qRT-PCR qHTS assay for Zika virus inhibitors (AID 1347169); details: infected Vero cells, reporter luminescence, 48-72 h; series mostly up to 45.9 µM; note: top concentration of the series differs between compounds; % is set by controls: 0 for no effect and ±100 for the full control effect; nearly all actives have a fitted effect of over 55% in size
In short: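 Orthogonal cell-based infection assay using recombinant ZIKV-RLuc (Cambodian) in Vero cells; compound added prior to virus at MOI 1-2. Incubation lasts 48-72 hrs at 37 degrees C before live-cell Renilla substrate is added and luminescence measured.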

Chain of Protein phosphatase 1D (Homo sapiens) (O15297 whole entry, looked up): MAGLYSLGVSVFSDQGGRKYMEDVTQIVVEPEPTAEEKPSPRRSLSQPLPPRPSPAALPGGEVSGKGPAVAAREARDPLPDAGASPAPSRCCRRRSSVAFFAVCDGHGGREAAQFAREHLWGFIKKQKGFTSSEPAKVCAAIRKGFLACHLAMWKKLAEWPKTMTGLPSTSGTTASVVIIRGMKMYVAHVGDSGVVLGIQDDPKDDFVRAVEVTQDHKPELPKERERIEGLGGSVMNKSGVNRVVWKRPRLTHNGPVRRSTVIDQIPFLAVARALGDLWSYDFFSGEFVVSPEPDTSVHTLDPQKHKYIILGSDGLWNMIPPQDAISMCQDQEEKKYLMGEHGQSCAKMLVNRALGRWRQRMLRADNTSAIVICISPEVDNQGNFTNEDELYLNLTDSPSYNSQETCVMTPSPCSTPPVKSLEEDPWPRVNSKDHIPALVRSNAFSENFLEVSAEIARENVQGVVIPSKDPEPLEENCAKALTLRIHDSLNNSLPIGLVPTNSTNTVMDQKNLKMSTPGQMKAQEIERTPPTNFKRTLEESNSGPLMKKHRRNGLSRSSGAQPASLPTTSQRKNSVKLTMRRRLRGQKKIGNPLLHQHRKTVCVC
Chain of Lysine-specific demethylase 5B (Homo sapiens) (Q9UGL1 whole entry, looked up): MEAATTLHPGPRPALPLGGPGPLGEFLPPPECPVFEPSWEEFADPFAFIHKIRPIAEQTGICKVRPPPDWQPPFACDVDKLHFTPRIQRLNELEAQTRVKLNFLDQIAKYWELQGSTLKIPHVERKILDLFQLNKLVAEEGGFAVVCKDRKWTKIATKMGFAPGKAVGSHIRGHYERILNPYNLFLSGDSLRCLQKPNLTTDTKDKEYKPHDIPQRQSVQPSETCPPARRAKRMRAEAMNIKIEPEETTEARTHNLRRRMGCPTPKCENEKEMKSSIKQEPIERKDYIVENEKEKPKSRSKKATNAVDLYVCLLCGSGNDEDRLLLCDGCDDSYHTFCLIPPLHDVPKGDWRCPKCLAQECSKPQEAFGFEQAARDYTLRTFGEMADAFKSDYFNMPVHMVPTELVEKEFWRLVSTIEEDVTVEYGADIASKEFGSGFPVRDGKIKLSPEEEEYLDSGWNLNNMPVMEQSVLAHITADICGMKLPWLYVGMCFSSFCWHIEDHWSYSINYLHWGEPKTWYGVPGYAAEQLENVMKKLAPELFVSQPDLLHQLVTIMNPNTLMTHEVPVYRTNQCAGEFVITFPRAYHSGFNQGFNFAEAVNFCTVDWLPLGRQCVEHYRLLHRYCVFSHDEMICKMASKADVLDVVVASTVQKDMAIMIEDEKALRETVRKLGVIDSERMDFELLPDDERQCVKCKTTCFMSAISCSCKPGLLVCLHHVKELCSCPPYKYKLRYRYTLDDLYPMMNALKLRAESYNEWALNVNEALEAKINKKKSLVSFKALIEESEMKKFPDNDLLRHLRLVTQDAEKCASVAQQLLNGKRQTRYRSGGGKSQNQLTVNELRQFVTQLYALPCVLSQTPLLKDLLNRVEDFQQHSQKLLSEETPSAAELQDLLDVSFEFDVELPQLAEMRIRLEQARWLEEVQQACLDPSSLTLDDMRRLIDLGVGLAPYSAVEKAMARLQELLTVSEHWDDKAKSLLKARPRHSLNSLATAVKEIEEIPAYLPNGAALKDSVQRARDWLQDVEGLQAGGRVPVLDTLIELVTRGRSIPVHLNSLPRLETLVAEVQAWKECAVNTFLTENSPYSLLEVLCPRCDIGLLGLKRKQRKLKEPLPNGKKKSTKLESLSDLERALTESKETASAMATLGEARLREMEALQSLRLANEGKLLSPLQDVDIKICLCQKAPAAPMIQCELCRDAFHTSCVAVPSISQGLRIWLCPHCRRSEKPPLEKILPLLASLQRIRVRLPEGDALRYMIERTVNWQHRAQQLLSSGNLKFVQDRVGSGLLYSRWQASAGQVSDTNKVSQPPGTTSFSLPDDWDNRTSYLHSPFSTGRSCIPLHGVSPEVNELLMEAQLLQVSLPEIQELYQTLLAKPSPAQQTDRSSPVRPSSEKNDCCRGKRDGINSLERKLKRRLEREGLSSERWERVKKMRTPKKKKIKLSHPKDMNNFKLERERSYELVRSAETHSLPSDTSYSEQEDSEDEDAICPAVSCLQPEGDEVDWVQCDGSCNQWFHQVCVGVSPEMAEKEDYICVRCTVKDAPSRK

NC(=O)c1ccc2[nH]ccc2c1
inactive: Potency [1] | activity, negative = inhibition [2] -16.4% | outcome [3] | outcome [4] | Potency [5] | outcome [6]

CC(C)NCC(O)c1ccc(NS(C)(=O)=O)cc1 (stereo not given)
inactive: Potency [1] | activity, negative = inhibition [2] -4.54% | outcome [3] | outcome [4] | Potency [5] | outcome [6]

Nc1nc(F)nc2c1ncn2[C@@H]1O[C@H](CO)[C@@H](O)[C@@H]1O
inactive: Potency [1] | Potency [7] | outcome [8] | Potency [9] | Potency [5] | outcome [10] | outcome [11]

O=C(NCC1CN(c2ccc(N3CCOCC3=O)cc2)C(=O)O1)c1ccc(Cl)s1 (stereo not given)
inactive: Potency [1] | Potency [7] | outcome [8] | Potency [9] | Potency [5] | outcome [10] | outcome [11]

Nc1nc(N)c2nc(CNc3ccc(C(=O)NC(CCC(=O)O)C(=O)O)cc3)cnc2n1 (stereo not given)
inactive: Potency [13] | Potency [14] | Potency [15] | outcome [3] | outcome [4] | Potency [5] | outcome [6]
active: Potency [1] 21.5 µM | Potency [12] 55.3 µM | activity, negative = inhibition [2] -994%

NC(=O)c1cccc(N)c1
inactive: outcome [3] | outcome [4] | outcome [6]

COc1cc([C@@H]2c3cc4c(cc3[C@H](O)[C@H]3COC(=O)[C@H]23)OCO4)cc(OC)c1OC
inactive: Potency [1] | Potency [9] | outcome [10] | outcome [11]

COc1ncnc(NS(=O)(=O)c2ccc(N)cc2)c1OC
inactive: Potency [1] | Potency [9] | Potency [5] | outcome [11]

CC[C@H](NC(C)C)[C@H](O)c1ccc(O)c2[nH]c(=O)ccc12
inactive: Potency [1] | Potency [9] | Potency [5] | outcome [11]

CCOC(=O)[C@H](CCc1ccccc1)N[C@H]1CS[C@H](c2cccs2)CN(CC(=O)O)C1=O
inactive: Potency [1] | Potency [9] | Potency [5] | outcome [11]

CCn1cc(C(=O)O)c(=O)c2cc(F)c(N3CCNCC3)nc21
inactive: Potency [1] | Potency [9] | outcome [10] | outcome [11]

COc1ccc2cc3[n+](cc2c1OC)CCc1cc2c(cc1-3)OCO2
inactive: Potency [1] | Potency [9] | outcome [10] | outcome [11]

CC(N)C12CC3CC(CC(C3)C1)C2 (stereo not given)
inactive: Potency [1] | Potency [9] | Potency [5] | outcome [10] | outcome [11]

CCc1cc(C(N)=S)ccn1
inactive: Potency [1] | Potency [9] | Potency [5] | outcome [11]

CN(C)CCc1c[nH]c2ccc(CS(=O)(=O)N3CCCC3)cc12
inactive: Potency [1] | Potency [9] | Potency [5] | outcome [10] | outcome [11]

COc1ccccc1OCC(O)COC(N)=O (stereo not given)
inactive: Potency [1] | Potency [9] | outcome [10] | outcome [11]

CC(C)(C)NC(=O)[C@H]1CC[C@H]2[C@@H]3CC[C@H]4NC(=O)C=C[C@]4(C)[C@H]3CC[C@]12C
inactive: Potency [1] | Potency [9] | Potency [5] | outcome [11]

CN1CCCC(n2nc(Cc3ccc(Cl)cc3)c3ccccc3c2=O)CC1 (stereo not given)
inactive: Potency [1] | Potency [9] | outcome [10] | outcome [11]

O=C(N[C@H](CO)[C@H](O)c1ccc([N+](=O)[O-])cc1)C(Cl)Cl
inactive: Potency [1] | Potency [9] | outcome [10] | outcome [11]

COc1cnc(NS(=O)(=O)c2ccc(N)cc2)nc1
inactive: Potency [1] | Potency [9] | outcome [10] | outcome [11]

Cc1ccnc2c1NC(=O)c1cccnc1N2C1CC1
inactive: Potency [1] | Potency [9] | outcome [10] | outcome [11]

NC(=O)c1cccnc1
inactive: Potency [1] | Potency [9] | Potency [5] | outcome [11]

CCCCCCNC(=O)n1cc(F)c(=O)[nH]c1=O
inactive: Potency [1] | Potency [9] | Potency [5] | outcome [11]

N[C@@H](C(=O)N[C@@H]1C(=O)N2C(C(=O)O)=C(Cl)CS[C@H]12)c1ccccc1
inactive: Potency [1] | activity change, negative = inhibition [9] 3% [at 9.18 µM] | activity change, negative = inhibition [10] -1.8% [at 12.6 µM] | activity change, negative = inhibition [11] 10.7% [at 11.5 µM]

O=c1cc(O)c(Cl)c[nH]1
inactive: Potency [1] | Potency [9] | Potency [5] | outcome [11]

O=C(O)CSCC(=O)NC1CCSC1=O (stereo not given)
inactive: Potency [1] | Potency [9] | Potency [5] | outcome [11]

CCCN[C@H]1CCc2nc(N)sc2C1
inactive: Potency [1] | Potency [9] | Potency [5] | outcome [11]

CCOCC(O)COc1ccc(NC(=O)CC[S+](C)C)cc1 (stereo not given)
inactive: Potency [1] | Potency [9] | Potency [5] | outcome [10] | outcome [11]

CC(C)(C)C(=O)OCOP(=O)(COCCn1cnc2c(N)ncnc21)OCOC(=O)C(C)(C)C
inactive: Potency [1] | Potency [9] | outcome [10] | outcome [11]

CN1CCN(c2c(F)cc3c(=O)c(C(=O)O)cn4c3c2OCN4C)CC1
inactive: Potency [1] | Potency [9] | outcome [10] | outcome [11]

NC(=O)N1c2ccccc2CC(=O)c2ccccc21
inactive: Potency [1] | Potency [9] | outcome [10]

Nc1nc(N)nc(-c2cc(Cl)ccc2Cl)n1
inactive: Potency [1] | Potency [9] | Potency [5] | outcome [11]
